Compound activity: PubChem, Broad Institute
IDE exosite inh = displaces the probe from the exo-site of human IDE | P14735 | purified IDE, FL-6b probe fluorescence polarization; hits give low values | z-score at 20 µM | actives 6.3% (n = 17,000) | AID 1259349;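 active = z-score of -3 or lower, meaning strong loss of probe binding signal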;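 also: His-tagged human IDE residues 42-1019 made in E. coli with 30 nM FL-6b probe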
Target sequence (P14735 42-1019 limits assumed): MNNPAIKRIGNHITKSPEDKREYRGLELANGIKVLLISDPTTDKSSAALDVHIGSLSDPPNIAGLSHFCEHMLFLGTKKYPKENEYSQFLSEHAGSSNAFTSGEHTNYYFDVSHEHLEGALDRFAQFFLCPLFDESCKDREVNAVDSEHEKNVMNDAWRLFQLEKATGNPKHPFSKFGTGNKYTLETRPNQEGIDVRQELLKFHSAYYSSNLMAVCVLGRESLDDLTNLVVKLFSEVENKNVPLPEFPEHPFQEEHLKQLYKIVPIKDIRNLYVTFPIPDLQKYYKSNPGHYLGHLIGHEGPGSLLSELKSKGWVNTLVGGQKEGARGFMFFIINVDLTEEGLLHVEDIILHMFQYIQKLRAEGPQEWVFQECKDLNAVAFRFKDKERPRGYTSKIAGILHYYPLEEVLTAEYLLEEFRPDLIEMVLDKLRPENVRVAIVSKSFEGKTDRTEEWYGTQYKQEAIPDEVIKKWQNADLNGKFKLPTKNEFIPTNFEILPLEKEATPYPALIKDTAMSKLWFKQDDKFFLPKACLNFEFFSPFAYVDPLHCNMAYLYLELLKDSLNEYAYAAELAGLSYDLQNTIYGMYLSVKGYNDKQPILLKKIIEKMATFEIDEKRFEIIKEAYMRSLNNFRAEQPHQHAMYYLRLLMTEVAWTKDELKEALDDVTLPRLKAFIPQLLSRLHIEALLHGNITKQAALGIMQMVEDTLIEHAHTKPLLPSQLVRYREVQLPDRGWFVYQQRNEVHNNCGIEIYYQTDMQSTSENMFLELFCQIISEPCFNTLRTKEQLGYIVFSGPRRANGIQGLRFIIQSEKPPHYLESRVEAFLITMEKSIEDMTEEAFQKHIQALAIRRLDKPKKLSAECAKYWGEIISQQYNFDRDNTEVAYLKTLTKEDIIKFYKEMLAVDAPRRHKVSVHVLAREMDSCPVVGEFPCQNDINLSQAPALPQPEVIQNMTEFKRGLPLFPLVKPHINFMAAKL
An asterisk follows results filed as active; ! = not confirmed by another sample. Shown is part of a subset that was picked to be rich in hits.

SMILES	IDE exosite inh
O=C(c1cccc(F)c1)N1CC2(C1)[C@H](c1ccccc1)[C@H](CO)N2Cc1ccccn1	0.9
O=C(C[C@H]1CC[C@H]2[C@@H](COC[C@@H](O)CN2S(=O)(=O)c2ccc(F)cc2)O1)NCCN1CCCCC1	0.038
CCCNC(=O)N1CC(=O)N2[C@H](C1)[C@@H](c1ccc(-c3ccccc3)cc1)[C@@H]2CO	-5.6*
CCC(=O)N1[C@@H](CO)[C@@H](c2ccccc2)[C@@H]1CN(CC)C(=O)c1ccccc1	0.69
Cc1ccccc1-c1ccc(C2[C@@H]3CN(C(=O)c4ccc(F)cc4)C[C@H]2N3)cc1 (some centres not stated)	-10*!
O=C(C[C@H]1CC[C@@H](NC(=O)Nc2ccc(C(F)(F)F)cc2)[C@@H](CO)O1)NCc1cccc(F)c1	1.5
COc1cccc(-c2ccc3c(c2)O[C@H](CN(C)Cc2cccnc2)[C@H](C)CN([C@H](C)CO)S3(=O)=O)c1	0.53
N#C[C@@H]1[C@H](c2ccc(C#Cc3ccccc3F)cc2)[C@H](CO)N1C(=O)C1CCC1	3.6
C[C@H]1CN([C@@H](C)CO)C(=O)c2c(c3ccccc3n2C)-c2ccccc2CO[C@H]1CN(C)C(=O)[C@@H](Cc1ccccc1)N(C)C	-0.15
CC(C)C(=O)Nc1ccc2c(c1)C(=O)N(C)[C@H]1CC[C@H](CC(=O)Nc3ccc(Cl)cc3)O[C@@H]1CO2	1.1
COCC(=O)N1CC2(C1)CN(Cc1nccs1)[C@H](CO)c1c2c2ccc(OC)cc2n1C	1
O=C(CC1CC1)N1CC(=O)N2[C@H](C1)[C@H](c1ccc(-c3ccccc3)cc1)[C@@H]2CO	-5.1*
COc1cccc(S(=O)(=O)N2CCCCN3[C@H](C2)[C@@H](c2ccc(-c4ccccc4)cc2)[C@@H]3CO)c1	3
O=C(NC1CCCC1)N1CC(=O)N2[C@H](C1)[C@H](c1ccc(-c3ccc(F)cc3)cc1)[C@@H]2CO	2.1
COc1ccc(-c2ccc([C@H]3[C@@H](CO)N4CCCCN(CC5CCOCC5)C[C@H]34)cc2)cc1	-0.35
C[C@H](CO)N1C[C@H](C)[C@H](CN(C)S(=O)(=O)c2ccc(-n3cccn3)cc2)OCc2cn(nn2)CCCC1=O	0.28
O=C(C1CC1)N1CC(=O)N2[C@@H](CO)[C@@H](c3ccc(-c4cccnc4)cc3)[C@@H]2C1	-2.5
COc1ccccc1-c1ccccc1[C@@H]1[C@@H](CO)N(C(=O)C2CCOCC2)[C@H]1C#N	-0.76
CCCNC(=O)N1[C@H](C#N)[C@H](c2ccc(-c3cccc(OC)c3)cc2)[C@H]1CO	-1.9
CCCC#Cc1ccc([C@H]2[C@@H](CO)N3C(=O)CN(C(=O)Cc4cccnc4)C[C@H]23)cc1	-3
COc1cccc(-c2ccc([C@@H]3[C@H]4CN(C(=O)C5CCCCC5)CC(=O)N4[C@H]3CO)cc2)c1	-7.6*
COc1ccccc1-c1ccc([C@H]2[C@H]3CN(C(=O)CN4CCOCC4)CCCCN3[C@H]2CO)cc1	-2.6
COc1cccc(C#Cc2ccc([C@@H]3[C@H]4CN(C(=O)c5ccncc5)CC(=O)N4[C@H]3CO)cc2)c1	-2.4
CN1c2ccc(Br)cc2[C@@H]2[C@@H](CCN2C(=O)CN2CCOCC2)[C@@H]1CO	2
C(=C\c1ccc(C2[C@H]3CNC[C@@H]2N3CC2CCOCC2)cc1)/c1ccccc1 (some centres not stated)	0.8
SMILES	IDE exosite inh
CCCC#Cc1ccc([C@@H]2[C@H]3CN(S(=O)(=O)Cc4ccccc4)CCCCN3[C@H]2CO)cc1	3.8
COc1cccc(S(=O)(=O)Nc2ccc3c(c2)C(=O)N(C)[C@H]2CC[C@H](CC(=O)NCC4CCCCC4)O[C@@H]2CO3)c1	-0.74
CC(=O)N1CCCCN2[C@@H](CO)[C@@H](c3ccc(-c4ccccc4)cc3)[C@@H]2C1	-1.8
O=C(Nc1cccc(F)c1)N1CC(=O)N2[C@@H](CO)[C@H](c3ccc(-c4ccccc4F)cc3)[C@@H]2C1	-0.94
O=S(=O)(c1ccccc1)N1C[C@H]2[C@@H](c3ccccc31)[C@@H](CO)N2Cc1ccccn1	-0.85
CC(C)NC(=O)N1[C@@H](CO)[C@@H]2c3ccccc3NC[C@@H]21	2.5
COc1ccccc1-c1ccc([C@H]2[C@H](CO)N3CCCCN(C(=O)c4ccncc4)C[C@@H]23)cc1	-2.5
COc1ccc2c3c([nH]c2c1)[C@H](CO)N(CC1CC1)CC31CCN(C(=O)Nc2cccc(F)c2)CC1	-0.44
CCC(=O)N1CCCCN2[C@H](CO)[C@@H](c3ccc(-c4ccc(F)cc4)cc3)[C@H]2C1	1.4
COc1ccccc1-c1ccc([C@@H]2[C@@H](CO)N(C(=O)C3CC3)[C@H]2C#N)cc1	-7.8*
O=C(Nc1ccc2c(c1)[C@@H]1C[C@@H](CC(=O)N3CCOCC3)O[C@@H](CO)[C@@H]1O2)Nc1ccccc1F	-1.4
COc1cccc(-c2ccc([C@H]3[C@@H](CO)N4C(=O)CN(C(=O)CN5CCOCC5)C[C@@H]34)cc2)c1	-3.5*
O=C(c1ccccc1)N1CC(=O)N2[C@H](CO)[C@@H](c3ccc(C#Cc4ccccc4)cc3)[C@@H]2C1	-0.2
C/C=C/c1ccc([C@@H]2[C@H](CO)N(CC3CC3)C23CN(C(=O)c2ccc4c(c2)OCO4)C3)cc1	-0.064
CO[C@H](C(=O)N(C)C[C@H]1OCc2ccccc2-c2ccccc2C(=O)N([C@@H](C)CO)C[C@@H]1C)c1ccccc1	0.17
COc1cccc(C#Cc2ccc([C@@H]3[C@H](CO)N4C(=O)CN(C(=O)C5CC5)C[C@@H]34)cc2)c1	-6.3*
Cc1ccccc1-c1ccc(C2[C@@H]3CN(Cc4cocn4)C[C@H]2N3)cc1 (some centres not stated)	-3*!
COc1ccc2c3c([nH]c2c1)[C@H](CO)NCC31CN(C(=O)Nc2c(C)noc2C)C1	1.3
O=C(CN1CCOCC1)N1C[C@@H]2N[C@H](C1)C2c1ccc(/C=C/c2ccccc2)cc1 (some centres not stated)	-0.79
O=C(Nc1ccccc1)N1CCCCN2[C@@H](CO)[C@H](c3ccc(Br)cc3)[C@@H]2C1	0.17
O=C(Cc1ccncc1)N1CC(=O)N2[C@H](CO)[C@H](c3ccc(-c4cccc(F)c4)cc3)[C@@H]2C1	-1.5
COC(=O)c1ccc(CN2CC(=O)N3[C@H](CO)[C@@H](c4ccc(Br)cc4)[C@H]3C2)cc1	2.8
O=C(Nc1cccc(F)c1)N1CC(=O)N2[C@H](CO)[C@@H](c3ccc(C#CC4CC4)cc3)[C@H]2C1	0.93
CS(=O)(=O)N1CC(=O)N2[C@H](C1)[C@H](c1ccc(Br)cc1)[C@@H]2CO	0.089
Cc1cccc(-c2ccc([C@@H]3[C@H](CO)N4C(=O)CN(C(=O)c5ccccc5)C[C@@H]34)cc2)c1	-4.6*
OC[C@H]1[C@@H](c2ccccc2)C2(CN(Cc3ccccn3)C2)N1Cc1cncnc1	0.29
CC(=O)NC[C@H]1[C@@H](c2ccc(C#CC(C)C)cc2)[C@@H](CO)N1C(=O)C1CC1	3.1
COc1cccc(-c2ccc([C@@H]3[C@H]4CN(C(=O)CN5CCOCC5)CC(=O)N4[C@H]3CO)cc2)c1	-5.5*
C[C@H](CO)N1C[C@H](C)[C@@H](CN(C)C(=O)c2ccccc2)Oc2ncc(C#Cc3ccccc3)cc2C1=O	-2.2
